# Article PMC11062922 (Nature Chemical Biology, 2023)
# Read-outs that look alike come from different tables or passages of the source.
# Experiments:
# ABL1 = test system: ABL1; set-up: species or system human, MV4-11 + K-562 + COLO205 + SK-N-BE2 + OVCAR-8; settings: read-out: apparent Kd, compound concentrations: 100 nM and 1000 nM (sheet 'Samples'), n = 1
# ABL2 = test system: ABL2; set-up: species or system human, MV4-11 + K-562 + COLO205 + SK-N-BE2 + OVCAR-8; settings: read-out: apparent Kd, compound concentrations: 100 nM and 1000 nM (sheet 'Samples'), n = 1
# BCR = test system: BCR; set-up: species or system human, MV4-11 + K-562 + COLO205 + SK-N-BE2 + OVCAR-8; settings: read-out: apparent Kd, compound concentrations: 100 nM and 1000 nM (sheet 'Samples'), n = 1
# FYN = test system: FYN; set-up: species or system human, MV4-11 + K-562 + COLO205 + SK-N-BE2 + OVCAR-8; settings: read-out: apparent Kd, compound concentrations: 100 nM and 1000 nM (sheet 'Samples'), n = 1
# GAK = test system: GAK; set-up: species or system human, MV4-11 + K-562 + COLO205 + SK-N-BE2 + OVCAR-8; settings: read-out: apparent Kd, compound concentrations: 100 nM and 1000 nM (sheet 'Samples'), n = 1
# HCK = test system: HCK; set-up: species or system human, MV4-11 + K-562 + COLO205 + SK-N-BE2 + OVCAR-8; settings: read-out: apparent Kd, compound concentrations: 100 nM and 1000 nM (sheet 'Samples'), n = 1
# LCK = test system: LCK; set-up: species or system human, MV4-11 + K-562 + COLO205 + SK-N-BE2 + OVCAR-8; settings: read-out: apparent Kd, compound concentrations: 100 nM and 1000 nM (sheet 'Samples'), n = 1
# RET = test system: RET; set-up: species or system human, MV4-11 + K-562 + COLO205 + SK-N-BE2 + OVCAR-8; settings: read-out: apparent Kd, compound concentrations: 100 nM and 1000 nM (sheet 'Samples'), n = 1
# TNK1 = test system: TNK1; set-up: species or system human, MV4-11 + K-562 + COLO205 + SK-N-BE2 + OVCAR-8; settings: read-out: apparent Kd, compound concentrations: 100 nM and 1000 nM (sheet 'Samples'), n = 1
# YES1 = test system: YES1; set-up: species or system human, MV4-11 + K-562 + COLO205 + SK-N-BE2 + OVCAR-8; settings: read-out: apparent Kd, compound concentrations: 100 nM and 1000 nM (sheet 'Samples'), n = 1
# ACVR1B = test system: ACVR1B; set-up: species or system human, MV4-11 + K-562 + COLO205 + SK-N-BE2 + OVCAR-8; settings: read-out: apparent Kd, n = 1
# RIPK2 = test system: RIPK2; set-up: species or system human, MV4-11 + K-562 + COLO205 + SK-N-BE2 + OVCAR-8; settings: read-out: apparent Kd, n = 1
# RIPK3 = test system: RIPK3; set-up: species or system human, MV4-11 + K-562 + COLO205 + SK-N-BE2 + OVCAR-8; settings: read-out: apparent Kd, compound concentrations: 100 nM and 1000 nM (sheet 'Samples'), n = 1
# CLK1 = test system: CLK1; set-up: species or system human, MV4-11 + K-562 + COLO205 + SK-N-BE2 + OVCAR-8; settings: read-out: apparent Kd; compound concentrations: 100 nM and 1000 nM (sheet 'Samples'), CATDS: 2.0431825511786902E-2; n = 1
# CLK4 = test system: CLK4; set-up: species or system human, MV4-11 + K-562 + COLO205 + SK-N-BE2 + OVCAR-8; settings: read-out: apparent Kd; compound concentrations: 100 nM and 1000 nM (sheet 'Samples'), CATDS: 1.6424162942173099E-2; n = 1
# CSNK2A1;CSNK2A3 = test system: CSNK2A1;CSNK2A3; set-up: species or system human, MV4-11 + K-562 + COLO205 + SK-N-BE2 + OVCAR-8; settings: read-out: apparent Kd; compound concentrations: 100 nM and 1000 nM (sheet 'Samples'), CATDS: 1.12264805832196E-2; n = 1
# CSNK2A2 = test system: CSNK2A2; set-up: species or system human, MV4-11 + K-562 + COLO205 + SK-N-BE2 + OVCAR-8; settings: read-out: apparent Kd; compound concentrations: 100 nM and 1000 nM (sheet 'Samples'), CATDS: 1.1107914266042299E-2; n = 1
# PTK6 = test system: PTK6; set-up: species or system human, MV4-11 + K-562 + COLO205 + SK-N-BE2 + OVCAR-8; settings: read-out: apparent Kd; compound concentrations: 100 nM and 1000 nM (sheet 'Samples'), CATDS: 5.57669232791278E-2; n = 1
# Q6ZSR9 = Q6ZSR9 (human, UniProt Q6ZSR9); set-up: species or system MV4-11 + K-562 + COLO205 + SK-N-BE2 + OVCAR-8; settings: read-out: apparent Kd; compound concentrations: 100 nM and 1000 nM (sheet 'Samples'), CATDS: 1.0084125464563E-2; n = 1
# [1] = compound concentrations:100 nM and 1000 nM (sheet 'Samples')
# Sequence of Q6ZSR9 (Q6ZSR9 whole entry, looked up): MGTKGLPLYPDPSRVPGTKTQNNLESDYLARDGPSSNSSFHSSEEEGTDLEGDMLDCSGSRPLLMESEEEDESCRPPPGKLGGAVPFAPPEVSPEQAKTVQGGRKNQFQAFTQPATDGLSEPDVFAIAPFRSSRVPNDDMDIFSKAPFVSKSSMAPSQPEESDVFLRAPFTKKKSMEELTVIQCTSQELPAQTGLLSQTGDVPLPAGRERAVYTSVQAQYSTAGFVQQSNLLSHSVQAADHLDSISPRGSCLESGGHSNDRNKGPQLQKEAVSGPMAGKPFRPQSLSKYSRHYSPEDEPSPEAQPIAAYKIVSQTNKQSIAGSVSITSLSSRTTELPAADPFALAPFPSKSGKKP
compound,measurement,setting,value
CC(C)c1nc(-c2cccc(NS(=O)(=O)c3c(F)cccc3F)c2F)c(-c2ccnc(Nc3ccc(N4CCOCC4)nc3)n2)s1 [GSK2008607A],potency estimated from few doses,ABL1; CATDS: 2.52520437406713E-2,706 nM
same,potency estimated from few doses,ABL2; CATDS: 7.58086527625733E-2,101 nM
same,potency estimated from few doses,BCR; CATDS: 3.4777380085243399E-2,355 nM
same,potency estimated from few doses,FYN; CATDS: 2.15624347754024E-2,1090 nM
same,potency estimated from few doses,GAK; CATDS: 3.3626459583734003E-2,378 nM
same,potency estimated from few doses,HCK; CATDS: 2.4637154538395101E-2,751 nM
same,potency estimated from few doses,LCK; CATDS: 4.60457501367081E-2,215 nM
same,potency estimated from few doses,RET; CATDS: 4.3035202568940403E-2,241 nM
same,potency estimated from few doses,TNK1; CATDS: 8.7218482008179707E-2,82.7 nM
same,potency estimated from few doses,YES1; CATDS: 2.6088425735390001E-2,653 nM
Fc1ccc(-c2c(-c3ccncc3)[nH]c3nccnc23)cc1 [RO1155697-000],potency estimated from few doses,ACVR1B; [1],711 nM
same,potency estimated from few doses,RIPK2; [1],828 nM
N#Cc1cnc2cc(-c3cnc(CNCCN4CCOCC4)s3)ccc2c1Nc1ccc(Oc2ccccc2)cc1 [GW664114X],potency estimated from few doses,ABL1; CATDS: 4.8325821133258902E-2,1130 nM
same,potency estimated from few doses,FYN; CATDS: 5.3110051753070202E-2,831 nM
same,potency estimated from few doses,HCK; CATDS: 0.211931822213385,69.1 nM
same,potency estimated from few doses,LCK; CATDS: 5.7694634687651798E-2,657 nM
same,potency estimated from few doses,YES1; CATDS: 7.4593421105350805E-2,361 nM
CC(=O)N1CCN(c2ccc(Nc3nccc(-c4sc(C(C)C)nc4-c4cccc(NS(=O)(=O)c5cccc(Cl)c5)c4)n3)cn2)CC1 [GSK1660437A],potency estimated from few doses,ABL2; CATDS: 7.86907844661483E-2,351 nM
same,potency estimated from few doses,FYN; CATDS: 4.41921751489057E-2,1120 nM
same,potency estimated from few doses,GAK; CATDS: 7.8355019854230004E-2,353 nM
same,potency estimated from few doses,LCK; CATDS: 4.6764709487854099E-2,973 nM
same,potency estimated from few doses,RIPK3; CATDS: 3.6291204942441098E-2,2010 nM
same,potency estimated from few doses,TNK1; CATDS: 7.10025614221442E-2,418 nM
same,potency estimated from few doses,YES1; CATDS: 4.9089753875203201E-2,868 nM
CC(C)c1nc(-c2cccc(NS(=O)(=O)c3c(F)cccc3F)c2)c(-c2ccnc(Nc3ccc(N4CCOCC4)nc3)n2)s1.Cl [GSK1723980B],potency estimated from few doses,ABL1; CATDS: 2.44032415333994E-2,301 nM
same,potency estimated from few doses,ABL2; CATDS: 5.9392404533495001E-2,61.3 nM
same,potency estimated from few doses,"ACVR1B; compound concentrations: 100 nM and 1000 nM (sheet 'Samples'), CATDS: 1.87484218332362E-2",614 nM
same,potency estimated from few doses,BCR; CATDS: 2.01356126413582E-2,494 nM
same,potency estimated from few doses,FYN; CATDS: 2.5454703773251201E-2,273 nM
same,potency estimated from few doses,GAK; CATDS: 7.7994003352353694E-2,41.9 nM
same,potency estimated from few doses,HCK; CATDS: 2.2853369268103E-2,353 nM
same,potency estimated from few doses,LCK; CATDS: 3.2406283014168501E-2,166 nM
same,potency estimated from few doses,RET; CATDS: 3.0852467961072601E-2,183 nM
same,potency estimated from few doses,"RIPK2; compound concentrations: 100 nM and 1000 nM (sheet 'Samples'), CATDS: 1.9945459179113199E-2",508 nM
same,potency estimated from few doses,RIPK3; CATDS: 1.9089551984729902E-2,580 nM
same,potency estimated from few doses,TNK1; CATDS: 4.2309935228441099E-2,104 nM
same,potency estimated from few doses,YES1; CATDS: 2.9075172405301501E-2,206 nM
CNC(=O)c1ccccc1Nc1nc(Nc2cccc(CS(C)(=O)=O)c2)ncc1C.O=CO [GSK1520489A],potency estimated from few doses,ABL1; CATDS: 1.34944121173274E-2,401 nM
same,potency estimated from few doses,ABL2; CATDS: 1.36244790700583E-2,389 nM
same,potency estimated from few doses,"ACVR1B; compound concentrations: 100 nM and 1000 nM (sheet 'Samples'), CATDS: 1.2545717700139699E-2",511 nM
same,potency estimated from few doses,BCR; CATDS: 1.52044449937046E-2,280 nM
same,potency estimated from few doses,CLK1,131 nM
same,potency estimated from few doses,CLK4,226 nM
same,potency estimated from few doses,CSNK2A1;CSNK2A3,773 nM
same,potency estimated from few doses,CSNK2A2,807 nM
same,potency estimated from few doses,FYN; CATDS: 1.4785651294397E-2,304 nM
same,potency estimated from few doses,HCK; CATDS: 2.2518734177974401E-2,105 nM
same,potency estimated from few doses,LCK; CATDS: 2.8625863065429399E-2,63 nM
same,potency estimated from few doses,PTK6,19.7 nM
same,potency estimated from few doses,Q6ZSR9,1260 nM
same,potency estimated from few doses,RET; CATDS: 2.6340417566827701E-2,74.6 nM
same,potency estimated from few doses,TNK1; CATDS: 3.8833580007227697E-2,35.6 nM
same,potency estimated from few doses,YES1; CATDS: 2.28565858871594E-2,101 nM
